Results as given in the supplement of paper PMC10849652.
About 8,800 targets were measured; listed, in parts, are those with a hit and a random draw of the rest. About 0.5% of all pairs of compound and target were hits.

Tests used:
Test in all cases: log2 fold change, soluble protein after heating vs DMSO (PISA); higher = thermal stabilisation; K562 lysate, 10 uM; active = over 0.2 and 3.5 SD of the protein, either way, in both replicates (recomputed)
[1] = compound: C#Cc1cccc(Nc2ncnc3cc(OCCOC)c(OCCOC)cc23)c1 [erlotinib]
Outline: (§1)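 Thermal stability, expressed as log-two fold change relative to solvent controls, is given from duplicates. Crude K562 extract in PBS pH 7.4 with 1 mM MgCl2, at 1 mg/mL protein, was treated with 10 μM compound for 30 min and heated in aliquots for 3 min across 48°C-58°C. After pooling, adjustment to 0.5% NP-40 at 4°C and centrifugation at 21,000xg for 90 min, supernatant protein was measured by TMTpro 16plex LC-MS/MS with channel sums equalised.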

[2] = compound: C/C(=N\NC(=O)C1=CC(=CC=C1)S(=O)(=O)N2CCOCC2)/C3=C(C=CC(=C3)Cl)O
Outline: as §1

[3] = compound: C1=CC(=CC=C1C2=NC3=C(N2)C=C(C=C3)C(=O)N)OC4=CC=C(C=C4)Cl
Outline: as §1

[4] = compound: C1=CC2=C(C=CC(=C2)/C=C\3/C(=O)NC(=NCC4=CC=CS4)S3)N=C1
Outline: as §1

[5] = compound: C1=CC2=NC=CN=C2C=C1/C=C/3\C(=O)NC(=O)S3
Outline: as §1

[6] = compound: C1=CC=C(C=C1)C2=NC(=C(N2)C3=CC=NC=C3)C4=CC(=C(C=C4)Cl)O
Outline: as §1

[7] = compound: C1=CC=C2C(=C1)C3=NNC4=CC=CC(=C43)C2=O
Outline: as §1

[8] = compound: C1CCN(C1)C(=O)NC2=CC=CC(=C2)NC3=NC=C(C(=N3)NCCC4=CN=CN4)Br
Outline: as §1

[9] = compound: C1CN(CCC1(CC2=CC=C(C=C2)Cl)N)C3=NC=NC4=C3C=CN4
Outline: as §1

[10] = compound: C1COCCN1CCN2C3=CC=CC=C3N=C2NC(=O)C4=CC(=CC=C4)[N+](=O)[O-] [IRAK-1-4 Inhibitor I]
Outline: as §1

[11] = compound: C=CC(=O)N1CCC[C@@H](n2nc(-c3ccc(Oc4ccccc4)cc3)c3c(N)ncnc32)C1 [ibrutinib]
Outline: as §1

[12] = compound: CC(=O)c1cnc2ccc(-c3cc(Cl)c(O)c(Cl)c3)nc2c1N[C@H]1CC[C@H](CN(C)C)CC1
Outline: as §1

[13] = compound: CC(C)(C)Cn1c(N)nc2ccc(-c3[nH]c(C(C)(C)C)nc3-c3ccc(F)cc3)nc21 [ralimetinib]
Outline: as §1

[14] = compound: CC(C)(O)CC(=O)NCCn1ccc2ncnc(Nc3ccc(Oc4cccc(C(F)(F)F)c4)c(Cl)c3)c21
Outline: as §1

[15] = compound: CC(C)C1=C2N=C(C=C(N2N=C1)NCC3=CC=CC=C3)NCCCCCCN
Outline: as §1

[16] = compound: CC1=C(C2=C(C=C1)C(=O)C3=CC=CC=C3N2CCCN)C
Outline: as §1

[17] = compound: CC1=C(C=C(C=C1)NC(=O)C2=CC(=CC=C2)C(C)(C)C#N)NC3=CC4=C(C=C3)N=CN(C4=O)C
Outline: as §1

[18] = compound: CC1=C(C=C(C=C1)NC(=O)C2=CC(=CC=C2)N(C)C)NC(=O)C3=CC=C(C=C3)O
Outline: as §1

[19] = compound: CC1=CC=C(C=C1)SC2=C3C=C(SC3=CN=C2)C(=O)N
Outline: as §1

[20] = compound: CC1=C(C(CC(=O)N1)C2=CC=C(C=C2)C(F)(F)F)C(=O)NC3=C(C=C4C(=C3)C=NN4)F
Outline: as §1

Measured: log2 fold change

UBXN10 (UniProt Q96LJ8)
Sequence of UniProt Q96LJ8 (Q96LJ8 whole entry, looked up): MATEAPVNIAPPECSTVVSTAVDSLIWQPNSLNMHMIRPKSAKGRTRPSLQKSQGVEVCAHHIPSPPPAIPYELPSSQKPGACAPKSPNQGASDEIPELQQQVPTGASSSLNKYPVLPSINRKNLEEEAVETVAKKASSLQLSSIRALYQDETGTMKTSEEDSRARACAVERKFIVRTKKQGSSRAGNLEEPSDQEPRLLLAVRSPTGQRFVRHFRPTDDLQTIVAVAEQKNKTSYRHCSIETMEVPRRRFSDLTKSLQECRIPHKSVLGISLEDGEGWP
inactive: [1] 0.064 | [2] 0.026 | [3] 0.057 | [4] -0.089 | [5] -0.072 | [6] 0.027 | [7] 0.018 | [8] -0.012 | [9] 0.041 | [10] 0.03 | [11] 0.016 | [12] 0.044 | [13] 0.002 | [14] -0.012 | [15] 0.014 | [16] 0.012 | [17] -0.001 | [18] 0.069 | [19] -0.015

TNIK (UniProt C9J338)
inactive: [1] 0.067 | [2] -0.048 | [3] 0.067 | [4] -0.071 | [5] -0.064 | [7] -0.112 | [8] -0.101 | [9] 0.064 | [11] 0.041 | [12] -0.076 | [15] 0.025 | [16] -0.042 | [17] 0.16 | [19] -0.114

UBE2L6 (UniProt O14933)
Sequence of UniProt O14933 (O14933 whole entry, looked up): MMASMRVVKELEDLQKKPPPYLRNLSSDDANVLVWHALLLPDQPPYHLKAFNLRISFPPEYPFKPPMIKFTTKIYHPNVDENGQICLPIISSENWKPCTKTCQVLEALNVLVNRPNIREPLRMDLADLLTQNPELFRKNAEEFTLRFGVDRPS
inactive: [1] 0.062 | [2] -0.03 | [3] 0.007 | [4] -0.003 | [5] -0.065 | [6] -0.001 | [7] 0.023 | [8] -0.014 | [9] 0.144 | [10] 0.047 | [11] 0.152 | [12] 0.012 | [13] -0.002 | [14] -0.041 | [15] -0.009 | [20] -0.033 | [16] -0.014 | [17] -0.019 | [18] -0.007 | [19] 0.002

TUBB4A (UniProt M0QYM7)
inactive: [1] -0.017 | [2] -0.063 | [3] 0.071 | [4] -0.015 | [5] -0.322 | [6] 0.044 | [7] -0.097 | [8] -0.038 | [9] -0.027 | [10] 0.025 | [11] 0.092 | [12] 0.049 | [13] 0.103 | [14] -0.117 | [15] 0.005 | [20] -0.102 | [17] 0.13 | [18] 0.102 | [19] 0.024

TK1 (UniProt K7ERV3)
inactive: [1] 0.01 | [2] -0.061 | [3] 0.078 | [4] -0.047 | [5] -0.114 | [6] 0.048 | [7] 0.036 | [8] 0.017 | [9] 0.222 | [10] 0.04 | [11] 0.175 | [13] -0.018 | [14] -0.061 | [15] -0.114 | [20] -0.013 | [16] -0.023 | [17] 0.032 | [18] -0.028

TUBGCP4 (UniProt Q9UGJ1)
Sequence of UniProt Q9UGJ1 (Q9UGJ1 whole entry, looked up): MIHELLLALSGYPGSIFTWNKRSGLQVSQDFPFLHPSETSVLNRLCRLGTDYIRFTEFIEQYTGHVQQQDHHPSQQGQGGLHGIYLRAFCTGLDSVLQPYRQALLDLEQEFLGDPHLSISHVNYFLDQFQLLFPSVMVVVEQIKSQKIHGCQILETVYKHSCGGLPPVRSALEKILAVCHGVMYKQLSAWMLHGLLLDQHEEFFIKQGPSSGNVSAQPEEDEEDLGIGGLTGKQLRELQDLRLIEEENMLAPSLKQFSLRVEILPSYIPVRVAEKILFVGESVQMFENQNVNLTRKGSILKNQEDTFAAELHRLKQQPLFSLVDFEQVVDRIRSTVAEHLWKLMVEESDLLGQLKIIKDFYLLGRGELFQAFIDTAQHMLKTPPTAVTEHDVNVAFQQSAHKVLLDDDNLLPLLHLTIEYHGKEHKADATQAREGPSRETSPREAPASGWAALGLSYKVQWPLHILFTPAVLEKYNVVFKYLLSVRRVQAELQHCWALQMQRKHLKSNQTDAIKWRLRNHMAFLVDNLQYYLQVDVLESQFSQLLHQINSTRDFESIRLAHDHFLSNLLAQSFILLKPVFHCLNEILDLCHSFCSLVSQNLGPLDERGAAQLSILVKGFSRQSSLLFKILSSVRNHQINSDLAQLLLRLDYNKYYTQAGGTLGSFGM
inactive: [1] -0.017 | [2] -0.017 | [3] -0.007 | [4] 0.015 | [5] -0.018 | [6] -0.01 | [7] -0.028 | [8] 0.133 | [9] 0.045 | [10] 0.052 | [11] 0 | [12] -0.051 | [13] 0.052 | [14] -0.037 | [15] 0 | [20] 0.021 | [16] -0.048 | [17] -0.002 | [18] 0.05 | [19] 0.043
